Experimental findings from PubChem BioAssay (NCATS) are described below.

Results filed as inconclusive are left out. Unmarked numbers belong to inactive results. Activity calls are given as the source filed them. The call rests on the fitted dose curve; in most records, active means well fitted inhibition curve with a large enough effect; inconclusive means small, poorly fitted or top-dose-only effect; inactive means flat fitted curve, though single readings scatter.
On the % scale 0 is the no-effect control and ±100 the full control effect; potency means the concentration at half of the fitted maximal effect.

A short description of this test: P-glycoprotein substrates identified in KB-8-5-11 adenocarcinoma cell line, qHTS therapeutic library screen (AID 1346987). Further: nearly all actives have a fitted effect of over 65% in size. The settings on record: KB-8-5-11 (P-gp overexpressing) viability, CellTiter-Glo, 72 h; series mostly up to 44.5 µM; activity change, negative = cytotoxicity: at the top concentration. In a few lines:
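Steps: plate 500 KB-8-5-11 cells/well in DMEM + 10% FCS (colchicine removed); pin compounds in dose-response; incubate 72 h, 37 degree C, 5% CO2; add CellTiter-Glo, 5 min; read luminescence.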
On the technique in general: qHTS replaces the single test concentration by a dilution series.
Turning to `COc1cc(O)cc(OC2OC(CO)C(O)C(O)C2O)c1` (stereo not given), the result was inactive.

On to `C[C@H]1CO[C@@H]2Cn3cc(C(=O)NCc4ccc(F)cc4F)c(=O)c(O)c3C(=O)N12`, for which the “activity change, negative = cytotoxicity” value is -20.1%.

As to `CN=C(NC)NCc1ccccc1`, the “activity change, negative = cytotoxicity” value is 13%.

`COc1ccc(CCO[C@@H]2O[C@H](CO[C@H]3OC[C@](O)(CO)[C@H]3O)[C@@H](OC(=O)/C=C/c3ccc(O)c(O)c3)[C@H](O[C@@H]3O[C@@H](C)[C@H](O)[C@@H](O)[C@H]3O)[C@H]2O)cc1OC`: the “activity change, negative = cytotoxicity” value is 2.86% [at 17.3 µM].

Turning to `CNS(=O)(=O)c1ccccc1Nc1nc(Nc2ccc(N3CCN(C)CC3)cc2OC)ncc1Br`, the Potency was 2.06 µM (active).

On to `CC(=O)OCC(=O)[C@@]1(O)[C@H](C)C[C@H]2[C@@H]3C[C@H](F)C4=CC(=O)C=C[C@]4(C)[C@H]3[C@@H](O)C[C@@]21C`, for which the “activity change, negative = cytotoxicity” value was -11.1%.

`CCCCCCOC(=O)/N=C(\N)c1ccc(NCc2nc3cc(C(=O)N(CCC(=O)OCC)c4ccccn4)ccc3n2C)cc1`: the “activity change, negative = cytotoxicity” value is -16.8%.

Turning to `Nc1c(CC(=O)O)cccc1C(=O)c1ccccc1`, the Potency result was “inactive”.

Take `CC1=CC2/C=C(\C)CCC(O)C/C=C/C(=O)OC23C(=O)NC(CC(C)C)C3C1C` (stereo not given): the “activity change, negative = cytotoxicity” value was -9.78% [at 17.3 µM].

On to `COc1cc([C@@H]2c3cc4c(cc3C(O[C@@H]3O[C@@H]5COC(c6cccs6)O[C@H]5[C@H](O)[C@H]3O)C3COC(=O)[C@@H]32)OCO4)cc(OC)c1O` (stereo not given in full), for which the “activity change, negative = cytotoxicity” value is -19%.

On to `C=CC(C)(C)C12CC3C(=O)N4C(CC5(C(C)(C)C=C)c6ccccc6NC45)C(=O)N3C1Nc1ccccc12` (stereo not given), for which the “activity change, negative = cytotoxicity” value was -12% [at 17.3 µM].

On to `C/C=C/C1=CC2=C(CO1)C(=O)C(C)(OC(=O)c1c(C)cc(O)cc1OC)C(O)C2` (stereo not given), for which the outcome was inactive.

`C/C=C/C=C/C=C/C(=O)O[C@@H]1C=C2COC(=O)[C@]2(O)[C@@]2(C)CCCC(C)(C)[C@H]12`: the “activity change, negative = cytotoxicity” value was -7.86% [at 17.3 µM].

For the compound `CC(=O)OC(C)(C)/C=C/C(=O)C(C)(O)C1C(O)CC2(C)C3CC=C(C(C)(C)C(=O)O)C(CC(=O)O)C3(C)C(=O)CC12C` (stereo not given), the “activity change, negative = cytotoxicity” value is -17.2% [at 17.3 µM].

As to `O=S(=O)(O)Oc1ccc(C(c2ccc(OS(=O)(=O)O)cc2)c2ccccn2)cc1`, the “activity change, negative = cytotoxicity” value is 8.69%.

Consider `CCOC(=O)c1cnc2ccc(-c3cncc(NS(=O)(=O)c4ccccc4)c3)cn12`, for which the Potency was 4.11 µM (active).

Consider `CO[C@@H]1CC(OC2CCC3(C)C(CCC45CCC(C6=CC(=O)OC6)C(C)(CCC43)C5=O)C2)O[C@H](C)[C@@H]1O[C@@H]1O[C@H](CO[C@@H]2O[C@H](CO)[C@@H](O)[C@H](O)[C@H]2O)[C@@H](O)[C@H](O)[C@H]1O` (stereo not given in full), for which the Potency is 4.37 µM (active).

Regarding `C=C1/C(=C/C=C2\CCC[C@]3(C)[C@@H]([C@H](C)/C=C/[C@H](O)C4CC4)CC[C@@H]23)C[C@@H](O)C[C@@H]1O`, the “activity change, negative = cytotoxicity” value is -6.16%.

`CC(C)CCNC(=O)[C@H](CC(C)C)NC(=O)[C@H]1O[C@@H]1C(=O)O`: the “activity change, negative = cytotoxicity” value was 2.03%.

For `O=C(NCCN1CCN(c2cccc3ccc(O)cc23)CC1)c1ccc(F)cc1`, the “activity change, negative = cytotoxicity” value was -20.3%.

As to `COC(=O)C[C@](O)(CCCC(C)(C)O)C(=O)O[C@@H]1C(OC)=CC23CCCN2CCc2cc4c(cc2[C@H]13)OCO4` (stereo not given in full), the Potency is 13 µM (active).

Regarding `CCn1c(=O)c(-c2ccc(-c3cncs3)cc2Cl)cc2cnc(Nc3ccc(N4CCN(C)CC4)cc3)nc21`, the Potency was 18.4 µM (active).

In the case of `O=C1O[C@@H]2[C@@H](O)[C@H](O)O[C@@H]2[C@H]1O`, the “activity change, negative = cytotoxicity” value was 9.93%.

Take `C[C@H](Nc1ncnc2nc[nH]c12)c1cc2cccc(Cl)c2c(=O)n1-c1ccccc1`: the “activity change, negative = cytotoxicity” value is -16.4%.

In the case of `Cn1cc(-c2ccc(F)c(C(F)(F)F)c2)nc1C1CCN(c2ncnc3[nH]ncc23)CC1`, the “activity change, negative = cytotoxicity” value was 4.47% [at 17.3 µM].

Turning to `Cc1cc(OCCCS(C)(=O)=O)cc(C)c1-c1cccc(COc2ccc(C3=CC(=O)NS3=O)cc2)c1` (stereo not given), the “activity change, negative = cytotoxicity” value is -17.9%.

In the case of `c1cnc2cc3c(cc2n1)[C@@H]1CNC[C@H]3C1`, the “activity change, negative = cytotoxicity” value was 0.729%.

Regarding `CCCN(CC)C(CC)C(=O)Nc1c(C)cccc1C` (stereo not given), the “activity change, negative = cytotoxicity” value was -3.33%.

Consider `CCOC(=O)COc1ccc2c(C)c(CCN(CC)CC)c(=O)oc2c1`, for which the “activity change, negative = cytotoxicity” value was 3.28%.

Take `COc1cc2c(c(OC)c1OC)-c1c(cc3c(c1OC)OCO3)C[C@@H](C)[C@](C)(O)C2`: the Potency entry is “inactive”.

Consider `O=c1[nH]cnc2c([C@@H]3N[C@H](CO)[C@@H](O)[C@H]3O)c[nH]c12`, for which the call was inactive.

In the case of `O=C(Nc1nnc(-c2ccc3c(c2)OCCO3)o1)C1CCCCC1`, the “activity change, negative = cytotoxicity” value was -19.9%.

`CCN(CC)c1ccc(C(=C2C=CC(=[N+](CC)CC)C=C2)c2ccccc2)cc1`: the Potency is 4.61 µM (active).

Regarding `O=C(Nc1ccnc(NC(=O)C2CC2)c1)c1c(Cl)cccc1Cl`, the Potency was 8.2 µM (active).

Consider `FC(F)(F)c1ccc(CNc2ccc(Cc3c[nH]c4ncc(Cl)cc34)cn2)cn1`, for which the Potency was 14.6 µM (active).

For `Cc1cccc(C)c1N(CCCc1cccnc1)C(=O)C(C)N` (stereo not given), the “activity change, negative = cytotoxicity” value was -29.3%.

`CC1(C(=O)Nc2ccc(F)nc2)CCCN1c1nc(Nc2cc(C3CC3)[nH]n2)c2cccn2n1` (stereo not given): the Potency is 2.31 µM (active).

In the case of `Cc1ccccc1CNc1ncnc2c1ncn2[C@@H]1O[C@H](CO)[C@@H](O)[C@H]1O`, the “activity change, negative = cytotoxicity” value is -17.8%.

Regarding `Cc1ccc(C)c(NS(=O)(=O)c2cc(C(=O)Nc3ccccc3-c3ccccc3)ccc2C)c1`, the Potency was 16.4 µM (active).

`Cn1ncc2cc(-c3cnc(N)c(Cl)c3N3CCC4(CCNC4=O)CC3)ccc21`: the “activity change, negative = cytotoxicity” value is 1.5%.
